The sequences below were run against T1, SALL4 ZFC4 G921D (HT-SELEX) (Mus musculus, UniProt Q8BX22 870-940, G921D) (assay: HT-SELEX; high values mean tight binding). Conditions: protein: recombinant; vector His6-GST; dsDNA, one strand shown.
T1 sequence: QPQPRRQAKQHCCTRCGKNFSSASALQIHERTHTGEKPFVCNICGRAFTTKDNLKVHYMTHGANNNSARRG
Outline: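 Each canonical k-mer's binding signal is its read fraction expressed as fold change over the initial random library. Reads came from MiSeq sequencing, scanned for 6-mers, after up to 6 triplicate cycles in which purified recombinant mouse SALL4 zinc finger cluster 4 (residues 870–940, 1 µg) bound library DNA (1.5 µg first cycle, 200 ng later) in 100 µl of 10 mM Tris–HCl pH 7.5, 50 mM NaCl, poly(dI-dC), DTT for 10 min at room temperature. Complexes were then Ni2+ bead-captured, washed, PCR-amplified and reselected.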

Compared with CGTGAG, ACTCCC is higher in binding signal: 0.607 ± 0.0306 fold-change vs cycle 0 for the first, 0.716 ± 0.0322 fold-change vs cycle 0 for the second.

Going from CTACAA to CATAAG, the binding signal rises from 1.24 ± 0.0556 fold-change vs cycle 0 to 1.45 ± 0.0676 fold-change vs cycle 0.

First: ATCATC
Second: GCTGTA
The binding signal of the first is higher: 1.49 ± 0.0918 fold-change vs cycle 0 for the first, 0.75 ± 0.0402 fold-change vs cycle 0 for the second.

First: CCTCTC
Second: GTTATA
The binding signal of the first is lower: 0.687 ± 0.045 fold-change vs cycle 0 for the first, 1.78 ± 0.179 fold-change vs cycle 0 for the second.

First: CAGCTG
Second: GTCTCA
The binding signal of the first is lower: 0.499 ± 0.0395 fold-change vs cycle 0 for the first, 0.938 ± 0.0386 fold-change vs cycle 0 for the second.

CGAGGA and AGCCTC are within error of each other in binding signal: 0.587 ± 0.0701 fold-change vs cycle 0 for the first, 0.536 ± 0.0409 fold-change vs cycle 0 for the second.

Going from AAGGAG to CGTCAA, the binding signal falls from 1.13 ± 0.0474 fold-change vs cycle 0 to 0.765 ± 0.0373 fold-change vs cycle 0.

First: AGCGAA
Second: ATTCCA
The binding signal of the first is lower: 0.686 ± 0.0519 fold-change vs cycle 0 for the first, 1.38 ± 0.106 fold-change vs cycle 0 for the second.

Going from CATTCG to AATTGC, the binding signal rises from 0.847 ± 0.0186 fold-change vs cycle 0 to 1.04 ± 0.0209 fold-change vs cycle 0.

Compared with ATTCTG, CAGATG is lower in binding signal: 1.28 ± 0.0492 fold-change vs cycle 0 for the first, 0.959 ± 0.0159 fold-change vs cycle 0 for the second.

Going from ACATCT to AGGAGA, the binding signal falls from 1.4 ± 0.0574 fold-change vs cycle 0 to 1.06 ± 0.044 fold-change vs cycle 0.

Going from AGTGAG to CTGTTC, the binding signal falls from 1.05 ± 0.0473 fold-change vs cycle 0 to 0.959 ± 0.0166 fold-change vs cycle 0.

GTTCGA and ATCTGG are within error of each other in binding signal: 0.821 ± 0.0291 fold-change vs cycle 0 for the first, 0.901 ± 0.0524 fold-change vs cycle 0 for the second.

First: CTTAAA
Second: CTTTGA
The binding signal of the first is higher: 1.65 ± 0.165 fold-change vs cycle 0 for the first, 1.33 ± 0.077 fold-change vs cycle 0 for the second.

Going from GCGTAA to CGAAGA, the binding signal rises from 0.651 ± 0.033 fold-change vs cycle 0 to 0.859 ± 0.0315 fold-change vs cycle 0.

Compared with CTAAAG, ATCAAT is higher in binding signal: 1.34 ± 0.112 fold-change vs cycle 0 for the first, 1.9 ± 0.133 fold-change vs cycle 0 for the second.

Compared with CAACAC, ACCACG is lower in binding signal: 0.849 ± 0.0276 fold-change vs cycle 0 for the first, 0.523 ± 0.0453 fold-change vs cycle 0 for the second.

Going from CCAACA to CTCTAA, the binding signal rises from 0.817 ± 0.0303 fold-change vs cycle 0 to 1.36 ± 0.0965 fold-change vs cycle 0.

Going from CTCCCC to ATTGAA, the binding signal rises from 0.456 ± 0.0544 fold-change vs cycle 0 to 1.86 ± 0.169 fold-change vs cycle 0.

First: AAAGTG
Second: AGGGTG
The binding signal of the first is higher: 1.22 ± 0.0345 fold-change vs cycle 0 for the first, 0.648 ± 0.0341 fold-change vs cycle 0 for the second.

From article PMC9838217, “Structure of SALL4 zinc finger domain reveals link between AT-rich DNA binding and Okihiro syndrome”
